HepG2 viability: qHTS for Inhibitors of TGF-b: Cytotox Counterscreen | HepG2 CAGA-GFP viability, ATP luminescence, 18 h | Potency, µM (series often up to 46.1 µM), without a hit: at the highest dose activity change, negative = cytotoxicity, most hits filed as cytotoxic | 0.76% of 410,000 active | AID 588856, 2011
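HepG2 CAGA-GFP cells (1000/well, DMEM with 1% FBS) received compound, then TGF-beta at 500 pg/mL final, and were incubated 18 hours at 37 degrees C. Viability was read by CellTiter-Glo luminescence. Media-only wells were set as complete cell-killing and DMSO as no toxicity.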
TDP1 cell noCPT: qHTS for Inhibitors of human tyrosyl-DNA phosphodiesterase 1 (TDP1): qHTS in cells in absence of CPT; DT40 Tdp1-/- hTDP1 cells, no CPT, ATP luminescence, 48 h; Potency, µM (series often up to 46.2 µM), for the others: at the top dose activity change, negative = growth inhibition, hits mostly inhibitors; 15% of 420,000 active; AID 686978, 2013; note: % is set by controls: 0 for no effect and ±100 for the full control effect; nearly all actives have a fitted effect of over 55% in size
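Growth of hTDP1-complemented DT40 Tdp1-knockout cells is measured by ATP luminescence after at least 48 hr compound exposure at 37 °C, with DMSO substituting for the 20 nM CPT used in the parallel screen.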
TGFb SMAD3 inh: qHTS for Inhibitors of TGF-b; HepG2 CAGA-GFP TGF-b/SMAD3 reporter, GFP fluorescence, 18 h; TGF-beta stimulated, 500 pg/mL final; Potency, µM (top dose mostly 46.1 µM), for inactives: top-dose activity, negative = inhibition, actives largely listed as inhibitors; 1.2% of 410,000 active; note: % is set by controls: 0 for no effect and ±100 for the full control effect; nearly all actives have a fitted effect of over 65% in size
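Read-out: total well GFP (ex488/em500-530) summed from mean per-cell fluorescence. Cells: HEPG2 CAGA-GFP, 1% FBS DMEM, 18 h at 37 degrees C with 500 pg/mL final TGF-beta. Unstimulated wells served as the full-inhibition control; stimulated DMSO wells = 0%.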
TDP1 cell CPT: qHTS for Inhibitors of human tyrosyl-DNA phosphodiesterase 1 (TDP1): qHTS in cells in presence of CPT; chicken DT40 Tdp1-/-;hTDP1 cells + 20 nM CPT, ATP luminescence, 48 h; Potency, µM (highest dose often 46.2 µM), for inactives: at the top dose activity change, negative = growth inhibition, most hits filed as inhibitors; 12% of 420,000 active; note: % is set by controls: 0 for no effect and ±100 for the full control effect; nearly all actives have a fitted effect of over 55% in size
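Chicken DT40 Tdp1-/- cells complemented with human TDP1, 400 cells/well, exposed to compounds plus 20 nM camptothecin for at least 48 h at 37 C; viability read as ATP content by CellTiter-Glo luminescence.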
S2 tox: Viability Counterscreen for Primary qHTS for Inhibitors of ATXN expression | 0.49% of 400,000 active | AID 651635, 2014 | Potency, µM (top dose mostly 56.7 µM), hits mostly cytotoxic | S2 cells (HEK-293 line with an ATXN2-luciferase reporter) viability, CellTiter-Fluor protease fluorescence, 24 h; note: nearly all actives have a fitted effect of over 40% in size
ATXN2 expr inh: Primary qHTS for Inhibitors of ATXN expression; 0.72% of 360,000 active; HEK-293 ATXN2-luciferase reporter, luminescence, 24 h; Potency, µM (doses to about 57 µM), inactives show at the top dose activity change, negative = inhibition, actives largely listed as inhibitors; AID 1745845, 2022; note: % is set by controls: 0 for no effect and ±100 for the full control effect; nearly all actives have a fitted effect of over 55% in size
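ATXN2-luciferase reporter cells (luciferase flanked by upstream and downstream ATXN2 gene portions) were treated 24 h at 37 °C with compounds at up to 57 uM. SteadyGlo luminescence gave expression; GF-AFC fluorescence gave viability.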
Starred values were filed as active, the others as inactive; [ ] = remark or other dose. A selection: hits, their analogues and other compounds. The true share with any hit is near 17%. Calls come from the whole dose curve; as a rule, active = well fitted curve in the direction sought with a large enough effect; inconclusive = small, poorly fitted or top-dose-only effect, or another doubt; inactive = no such curve, though single readings can be large; an effect the other way counts as inactive or inconclusive. Potency is the fitted concentration of half-maximal effect.

CCO[C@@H]1OC(C(=O)NCc2nc3ccccc3[nH]2)=C[C@H](c2csc3ccccc23)[C@H]1CCCO was read as HepG2 viability -16%, TDP1 cell noCPT 23µM*, TGFb SMAD3 inh inconclusive, TDP1 cell CPT 23µM*, S2 tox inconclusive and ATXN2 expr inh inconclusive.
`O=C(NCc1ccccc1)C(c1ccncc1)N(C(=O)c1ccccn1)c1ccccc1` (centres undefined) gave HepG2 viability 6%, TDP1 cell noCPT 1%, TGFb SMAD3 inh 17%, TDP1 cell CPT -5%, S2 tox inactive and ATXN2 expr inh 29%.
CCOC1=C2[C@H](c3ccccc3)N(S(=O)(=O)c3ccc(C)cc3)C(C(C)(C)C)[C@H]2n2c(=O)n(-c3ccccc3)c(=O)n2C1 (some centres undefined) was read as HepG2 viability -5%, TDP1 cell noCPT -14%, TGFb SMAD3 inh -11%, TDP1 cell CPT -7%, S2 tox inactive and ATXN2 expr inh -2%.
Screening CCOC(=O)C1=C[C@@H](C(C)(C)C)N(S(=O)(=O)c2ccc(C)cc2)[C@H]1c1ccc(Cl)c(Cl)c1 returned HepG2 viability -28%, TDP1 cell noCPT 23µM*, TGFb SMAD3 inh inconclusive, TDP1 cell CPT 16µM*, S2 tox inactive and ATXN2 expr inh -14%.
`CC(C)[C@H](NC(=O)N1CC(=O)Nc2ccccc21)C(=O)N[C@H](Cc1ccccc1)C(=O)O` gave HepG2 viability 6%, TDP1 cell noCPT -6%, TGFb SMAD3 inh 20%, TDP1 cell CPT 1%, S2 tox inactive and ATXN2 expr inh 5%.
COc1cc(C(=O)Nc2sc3c(c2C(=O)NCc2ccco2)CCCC3)cc(OC)c1OC was read as HepG2 viability -3%, TDP1 cell noCPT 21µM*, TGFb SMAD3 inh 22%, TDP1 cell CPT inconclusive, S2 tox inactive and ATXN2 expr inh -10%.
For CCC1Oc2ccc(C)cc2N(CC(=O)NCCCN2CCOCC2)C1=O (centres undefined) the results were HepG2 viability 16%, TDP1 cell noCPT 1%, TGFb SMAD3 inh 27%, TDP1 cell CPT 12%, S2 tox inactive and ATXN2 expr inh 4%.
COc1ccccc1OCCCN1CCC(C(O)(c2ccccc2)c2ccccc2)CC1 was read as TDP1 cell noCPT 21µM*, TDP1 cell CPT inconclusive, S2 tox inconclusive and ATXN2 expr inh inconclusive.
CC(=NNC(=S)Nc1ccc(C)cc1)c1ccccn1 was read as HepG2 viability -57%, TDP1 cell noCPT 0.018µM*, TGFb SMAD3 inh inconclusive, TDP1 cell CPT 0.018µM*, S2 tox inactive and ATXN2 expr inh -60%.
`COc1cccc(N2CCN(C(=O)c3cccc(-n4c(C)nc5cccnc54)c3)CC2)c1` gave HepG2 viability -4%, TDP1 cell noCPT 16µM*, TGFb SMAD3 inh inconclusive and TDP1 cell CPT 12µM*.
CC(=O)N1c2ccc(S(=O)(=O)NCC3CCC(C(=O)NCc4ccc(C)cc4)CC3)cc2CC1C (centres undefined) was read as HepG2 viability -2%, TDP1 cell noCPT 15µM*, TGFb SMAD3 inh -27%, TDP1 cell CPT 21µM* and S2 tox inactive.
For O=C(c1cc2cc(Br)ccc2o1)N1CCCCC1 the results were HepG2 viability -23%, TDP1 cell noCPT 21µM*, TGFb SMAD3 inh -22%, TDP1 cell CPT inconclusive, S2 tox inactive and ATXN2 expr inh 28%.
`COc1ccc(C(=O)CCNc2cccc(Cl)c2)cc1` gave HepG2 viability -1%, TDP1 cell noCPT inconclusive, TGFb SMAD3 inh -5%, TDP1 cell CPT inconclusive, S2 tox inactive and ATXN2 expr inh 37%.

From PubChem
